# Test results published in ChEMBL document CHEMBL3988442, “University of Dundee, Small-Polar-MMV Screening Library” (2021).
# Among all 69,000 compounds or so, about 950 (1.4%) showed an effect of 50% or more. For the sample, strong results were picked, then their nearest neighbours and some compounds at random.
# Test system: Mycobacterium tuberculosis
# Assay: Cornell M. t heat shock assay; further: in the data most compounds retested in dose-response had high values
# Type: functional, organism-based
# Parameters: dose or concentration left out as unconfirmed
row,SMILES,Percent Effect
1,CS(=O)(=O)Nc1cnn(Cc2cccc(Cl)c2)c1,-3.827%
2,c1cncc(-c2ccc3c(c2)C2(CCNCC2)CC3)c1,-40.79%
3,CO[C@@H]1CN(c2ccccc2)S(=O)(=O)[C@@]12CCN(C(C)=O)C2,16.02%
4,Cn1cc(CN(Cc2ccccn2)Cc2ccccc2Cl)cn1,20.97%
5,Cl.NCCC(=O)Nc1ccc(-c2ccccc2)cc1,3.2%
6,COc1cc(F)ccc1C(C(=O)O)N(C)Cc1ccon1 (stereo unspecified),98.53%
7,CCc1cc(N2CCC(NC(=O)CCC3CCCO3)CC2)ncn1 (stereo unspecified),-18.51%
8,COc1ccc(NC(=O)CCc2c(C)nc3cc(O)nn3c2C)cn1,61.44%
9,CCCc1cc(NCCn2cccn2)n2ncnc2n1,8.061%
10,Cc1cnn(CCNCc2csc(COc3ccccc3)n2)c1,103.7%
11,CCc1cc(N2CCC(n3cc(C(=O)NCC(C)C)nn3)CC2)ncn1,7.459%
12,OCc1csc(N2CCCC(COc3cccc(F)c3)C2)n1 (stereo unspecified),-18.57%
13,Cc1nc(CN2CCCC(N(C)CCc3cccs3)C2)no1 (stereo unspecified),86.93%
14,Cc1noc(C)c1CN1CCC2(CC1)NC(=O)CC2c1ccccc1.O=C(O)C(F)(F)F (stereo unspecified),5.51%
15,CC[C@H]1CN2CC[C@H]1C[C@@H]2CNCc1ccc(N(C)C)cc1,1.41%
16,COc1ccc(CN2CCn3cccc3C2C)cc1F (stereo unspecified),13.47%

row,SMILES,Percent Effect
1,CC(C)CN(Cc1nc2c(cnn2C)c(=O)[nH]1)C(C)C,9.965%
2,CC(CNCc1ccc(F)cc1)Oc1ccccn1.Cl (stereo unspecified),4.534%
3,COCCn1cc(C(=O)N2CCCC2c2cc(C)on2)c2ccccc21 (stereo unspecified),-20.39%
4,Cc1ccc(CN2Cc3nnn(C)c3C(COCc3ccccc3)C2)o1.O=C(O)C(F)(F)F (stereo unspecified),-18.88%
5,CS(=O)(=O)NC[C@]12COC[C@H]1CN(CC1CCCC1)C2.O=C(O)C(F)(F)F,-15.72%
6,CNC(=O)[C@H]1C[C@@H]2CN(Cc3csc(C)n3)C[C@@H]2N1S(C)(=O)=O.O=C(O)C(F)(F)F,2.273%
7,CS(=O)(=O)N1CC[C@H]2OCC[C@@]2(C(=O)NCCc2ccccn2)C1.O=C(O)C(F)(F)F,-5.552%
8,COc1ccc(CN2CCC3(CC2)CCN(CCN(C)C)C3=O)cc1.O=C(O)C(F)(F)F.O=C(O)C(F)(F)F,-10.28%
9,CC(Cn1cccn1)NCc1csc(-c2ncccn2)n1 (stereo unspecified),-0.311%
10,CC(C)Cc1nc(CN(C)c2cc(C(C)C)nc3ccnn23)no1,23.84%
11,Cc1nnc(N2CCCC3(CN(Cc4cccnc4)CCO3)C2)o1.O=C(O)C(F)(F)F.O=C(O)C(F)(F)F.O=C(O)C(F)(F)F (stereo unspecified),-2.58%
12,CCN1CC(O)CN(C(=O)c2cccc(C(F)(F)F)c2)CC1=O (stereo unspecified),31.6%
13,CCc1ccc(-c2cc(C(F)(F)F)nc(N3CCC(N)CC3)n2)cc1,103%
14,COCc1nc2cc(NCc3ccc(C)o3)ccc2o1,60.09%
15,N#CCCN(Cc1cccnc1)C(=O)c1ccc(OCC2CC2)cc1,6.663%
